High-throughput results: PubChem, National Center for Advancing Translational Sciences (NCATS)
HEK293 tox = Cytotoxic Profiling in HEK 293 Cell Line of Diverse Libraries Using Quantitative High-Throughput Screening. Potency, µM (series often up to 115 µM), actives largely listed as inhibitors. HEK 293 viability, ATP luminescence (CellTiter-Glo), 48-72 h. actives 6.6% (n = 94,000); further: nearly all actives have a fitted effect of over 60% in size
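Cells seeded first (HEK 293, 250 cells/well), then compound added by pintool. Incubation ran 48 or 72 hr at 37 degree Celsius. CellTiter-Glo was added and luminescence imaged after 10 min at room temperature.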
Luciferase inh = Firefly luciferase inhibition profiling of diverse chemical library using quantitative high-throughput screening; purified P. pyralis luciferase, luminescence, biochemical; Potency, µM (titrated, usually from 115 µM), hits mostly inhibitors; Luciferin 4-monooxygenase (Photinus pyralis), P08659; actives 2.5% (n = 76,000); further: nearly all actives have a fitted effect of over 65% in size
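Cell-free enzyme assay, 10nM P. pyralis luciferase, luciferin and ATP each at 10uM. Inhibition profiled over a 6-point titration, read as luminescence.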
NIH3T3 tox = Cytotoxic Profiling in NIH 3T3 Cell Line of Diverse Libraries Using Quantitative High-Throughput Screening; NIH 3T3 viability, CellTiter-Glo ATP luminescence, 48-72 h; Potency, µM (titrated, usually from 96.7 µM), usual class: inhibitors; actives 4.3% (n = 94,000); AID 1345082, 2018; further: nearly all actives have a fitted effect of over 55% in size
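ATP-dependent luminescence (CellTiter-Glo) served as the viability signal for NIH 3T3 cells treated with compound for 48 or 72 hr at 37 °C.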
hNpr1 antagonist = Natriuretic polypeptide receptor (hNpr1) antagonism - Primary qHTS | actives 1.6% (n = 76,000) | Potency, µM (titrated, usually from 46.3 µM), actives largely listed as inhibitors | AID 1347048, 2019 | HEK293 hNpr1 GloSensor cGMP, ANP-stimulated luminescence | Atrial natriuretic peptide receptor 1 (Homo sapiens), P16066; calls by dose curve; further: nearly all actives have a fitted effect of over 60% in size
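Compound pre-incubated 30 min at room temperature on GloSensor-loaded HEK293 cells stably carrying hNpr1 and the pGS-40F cGMP biosensor. Stimulation uses hNppA at 0.1 nM final; luminescence is taken at baseline and 20 min post-agonist.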
SNCA viab count = GF-AFC viability counterscreen for inhibitors of alpha-synuclein gene (SNCA) expression. HEK-293-SNCA-luc viability, GF-AFC fluorescence, 24 h. Potency, µM (highest dose often 57.1 µM), actives largely listed as cytotoxic. AID 1671193, 2021. actives 0.12% (n = 150,000); further: nearly all actives have a fitted effect of over 30% in size
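HEK-293-SNCA-luc cells (1500/well) plated 24 h, then exposed 24 h to a dilution series; GF-AFC added 30 min at 37C, fluorescence 405/540 nm; normalised to medium-only and DMSO wells, Hill fit.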
SNCA expr inhib = Primary qHTS assay for inhibitors of alpha-synuclein gene (SNCA) expression | AID 1671194, 2021 | Potency, µM (top dose mostly 57.2 µM), usual class: inhibitors | actives 0.17% (n = 140,000) | HEK-293 SNCA-luciferase knock-in, luminescence, 24 h; further: nearly all actives have a fitted effect of over 45% in size
A number is an active result; n = inactive; u = inconclusive; x = no result given; [ ] = remark or other dose. This is a sample that favours compounds with a hit; in the whole collection about 7.2% have one here. Unless noted, the call rests on the fitted dose curve; in most records, active means well fitted curve in the direction sought with a large enough effect; inconclusive means small, poorly fitted or top-dose-only effect, or another doubt; inactive means no such curve, though single readings can be large; an effect the other way counts as inactive or inconclusive.

SMILES	HEK293 tox	Luciferase inh	NIH3T3 tox	hNpr1 antagonist	SNCA viab count	SNCA expr inhib
C[C@@]12C(=O)OC(=O)[C@@]1(C)C1CCC2O1	x	x	x	x	u	15.2µM
CSc1ccc(-c2cccc(CN)c2)cc1	u	x	25µM	x	u	n
CCSCCNC(=O)c1c(C)noc1-c1cccc(F)c1	n	n	n	n	n	n
Cc1noc(C)c1CN1CCNc2cc(Nc3ccccc3)ncc2C1	u	35µM	n	n	n	n
COc1ccc(C(=O)N2CCCC(n3cc(-c4nc(C(C)C)no4)nn3)C2)cn1 (stereo unspecified)	n	n	n	n	n	n
O=C(Cc1ccc(Cl)cc1)NCCNC(=O)c1cccc(-c2ccc(C(F)(F)F)cc2)c1	u	x	35µM	x	n[12.5 µM]	n
CCn1nc(C)c(-c2cc(C(=O)N3CCc4nc5cc(-c6ccccc6)[nH]n5c(=O)c4C3)no2)c1C	n	n	n	n	n	n
O=C(O)CCC(=O)N1CCC2(CC1)Cc1ccccc1N(C(=O)C1CCCC1)C2	n	x	u	x	n	n
COc1cccc(Nc2ncc(-c3ccccc3)c3c2OCC3)c1	u	14µM	n	u	n	n
O=C1CC2(CCN(c3nc(-c4ccccc4)no3)CC2)CN1Cc1ccccc1	u	n	u	u	n	n
Cc1ccc(NC(=O)c2cc3c(Cl)nc4ccc(C)cc4c3s2)c(Cl)c1	x	x	x	x	n	n
O=C1CO[C@H]2CCN(CCCc3ccccc3)CC[C@@H]2N1c1ccccc1	100µM	n	89.1µM	n	n	n
O=C(Nc1cccnc1)c1nnn2c1CN(Cc1ccccc1F)C(=O)CC2	n	n	100µM	n	n	n
COc1ccc(-c2nc(C)nc3c2CN(C(=O)c2ccccc2C)CC3)cc1	n	x	u	x	n	n
Cc1ccc(C(=O)N2CCCCCCNC(=O)[C@@H]3C[C@@H](c4nc(Cc5ccccc5)no4)C[C@@H]32)s1	79µM	n	u	n	n	n
O=C1NC(=NC2CCCCC2)C2(CCN(Cc3cccnc3)CC2)N1c1cc(F)cc(F)c1	n	x	28µM	x	n	n
Cc1ccccc1C(=O)N1CCC(CCC(=O)N2CCN(c3ccccn3)CC2)CC1	u	31.6µM	n	n	n	n
COc1cncc(-c2cn(C)c(=O)n3cc(CNc4ccccc4)nc23)c1	u	n	u	n	n	n
O=C(O)c1cccc(-c2n[nH]c3c2CC(=O)N(c2ccccc2)C3)c1	u	63µM	u	n	n	n
COc1ccc(Nc2cnc3ccc(-c4cccc(CO)c4)nn23)cc1OC	u	u	u	n	u	n
COc1cccc(C(=O)NC2CCN(Cc3cccc(-c4cccc(C)c4)c3)CC2)c1	u	x	u	x	n	n
Cc1ccc(-c2cc(C(=O)N3CCC4(CC(=O)NC4=O)C3)n[nH]2)o1 (stereo unspecified)	n	n	n	n	n	n
COc1cccc(-c2ccnc3nc(-c4cccs4)nn23)c1	u	16µM	u	n	n	n
COc1ccc(N2CC(C(=O)N3CCOCC3)NC2=O)cc1 (stereo unspecified)	n	n	n	n	n	n
COc1ccc(NC(=O)N2Cc3[nH]cnc3C[C@H]2c2nc(-c3ccc(Cl)cc3)no2)cc1	u	u	u	u	u	n
SMILES	HEK293 tox	Luciferase inh	NIH3T3 tox	hNpr1 antagonist	SNCA viab count	SNCA expr inhib
COc1ccc(C(=O)N2CCOCC3(C2)CN(c2nccs2)C3)cc1OC	n	n	u	n	n	n
CN(C)c1nccnc1OC1CCN(C(=O)c2ccncc2)C1 (stereo unspecified)	n	n	n	n	n	n
O=C(NCc1ccc(N2CCOCC2)cc1)c1cccc2c1CCN2C(=O)c1ccccc1	n	39.8µM	n	n	n	n
Cc1cccc(C(=O)N2CC(N(C)Cc3cccnc3)C2)c1	n	n	n	n	n	n
Cc1cccc(C2CCCN(C(=O)c3cn(CCc4ccccc4)nn3)C2)c1 (stereo unspecified)	39.8µM	n	u	n	n	n
N#Cc1cccnc1-c1cccc(C(=O)NCCNC(=O)Cc2ccccn2)c1	n	x	n	x	n	n
COCCc1noc([C@@H]2CN(Cc3ccc(C(C)C)cc3)C[C@H]2CO)n1	40µM	n	u	n	n	n
O=C(/C=C/c1ccc(Cl)cc1)N1CCC(c2nc3ccccc3o2)CC1	x	x	x	x	n	n
Cc1ccc(C(CC(=O)N2CCc3ccccc3C2)c2cn(C)c3ccccc23)cc1 (stereo unspecified)	u	35.5µM	u	n	n	n
Cc1noc2c(NCCc3ccccn3)cc(-c3ccccn3)nc12	56µM	n	u	n	n	n
Cc1cc(-c2ccnc(-c3nnc(C)n3CCN3CCOCC3)c2)ccn1	n	n	89.1µM	n	n	n
CCCCC(=O)N1CCc2c(nc3cc(-c4ccccc4Cl)[nH]n3c2=O)C1	u	n	16µM	n	n	n
CCCC(=O)N1C[C@@H](CO)[C@H](c2nc(-c3ccncc3)no2)C1	n	n	n	n	n	n
CC(C)OC(=O)N(C)Cc1cccc(N2CCN(C(=O)c3c(Cl)cccc3Cl)CC2)c1F	35µM	x	u	x	x	x
COc1ccc(C2=NOC3(CCN([S+](=O)([O-])c4ccccc4)C3)C2)cc1 (stereo unspecified)	45µM	u	u	n	u	n
CCN(CC)C(=O)N1CCCOCCNC(=O)[C@@H]2CCC[C@@H]21	n	n	n	n	n	n
Cc1cc(F)ccc1OC1CN(Cc2ccc(N(C)C)cc2)C1	79µM	n	u	n	n	n
c1cncc(Nc2cc3c(cn2)CN(Cc2ccc4[nH]ccc4c2)CCN3)c1	89µM	40µM	u	n	u	n
Cc1ccc(C(=O)NC2CCN(Cc3cccc(-c4cccc(C)c4)c3)CC2)cc1	39.8µM	x	31.6µM	x	n	n
